# In PubChem BioAssay AID837 (The Scripps Research Institute Molecular Screening Center, 2007):
# Activity calls are given as the source filed them.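 Rule for the calls: active = relative FRET score above 0.01, or acceptor fluorescence over 30% below the sample-well median; inactive = the rest.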
# Target: Protein Rev (Human immunodeficiency virus type 1 group M subtype B (isolate WMJ22)) (UniProt P05866)
# Test: disruptors of Rev peptide-RRE RNA complex – biochemical, FRET, acceptor and relative FRET calls, confirmation (AID 837);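 note: relative FRET combines rise in Cy5 acceptor with fall in fluorescein donor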
# Conditions: Fl-Rev peptide / Cy5-RRE RNA FRET, 1536-well; at 8 µM
# Protein Rev (Human immunodeficiency virus type 1 group M subtype B (isolate WMJ22)), sequence (P05866 whole entry, looked up): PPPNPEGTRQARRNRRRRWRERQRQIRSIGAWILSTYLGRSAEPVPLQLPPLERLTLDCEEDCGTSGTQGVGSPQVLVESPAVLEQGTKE
row,SMILES,outcome
1,CCc1ccc2nc3nc(C)cc(C)c3c(N)c2c1,active
2,CCOC(=O)c1cn2nc(-c3ccc(OCC)cc3)cc2nc1C1CCN(C(=O)OC(C)(C)C)CC1,inactive
3,CCOC(=O)c1c(C)n(C)c2ccc(O)c(CN(C)C)c12,active
4,OCCN=c1cc(-c2ccccc2)oc2ccc(Cl)cc12,inactive
5,COc1cccc(Nc2nc(NCC3CCCO3)c3ccccc3n2)c1 (stereo not given),inactive
6,Cc1cc(C)cc(NC2=NC3(CCCCC3)N=C(N)N2)c1,inactive
7,O=C(N/N=C/c1cccc(F)c1)c1cc(-c2ccco2)nc2ccccc12,active; quenches the donor
8,O=C(NCc1cccs1)c1cc2c(s1)CCCC2,inactive
9,COc1cccc(Nc2nc(N)nc(-c3oc4ccccc4c3C)n2)c1,active
10,O=C(c1cccc(F)c1)N1CCN(c2cccc(Cl)c2)CC1,inactive
11,CN(C)CCCNC(=O)c1ccc(-c2nc(-c3ccc(Cl)cc3)cs2)cc1,inactive
12,Cc1ccc(C2NC(=O)c3c(sc4c3CCN(C)C4)N2)s1 (stereo not given),inactive
13,Nc1[nH]c(=S)[nH]c(=O)c1-c1ccccc1,inactive
14,CC(C)c1ccc(CNCc2ccccc2)cc1,inactive
15,Cc1cccc(NC2=NC3(CCCCC3)N=C(N)N2)c1C,inactive
16,CCCCCCCCNc1ncnc2ccccc12,inactive
17,CN=C1c2c(-c3ccccc3)c3cc(OC)ccc3n2CCN1C,inactive
18,CCCCOC(=O)Cn1c(=N)n(CCN(CC)CC)c2ccccc21,inactive
19,Cc1ccc2nc(NC(=O)c3ccc(Cl)s3)sc2c1,inactive
20,OC(COc1ccc2cc(Br)ccc2c1)CN1CCCC1 (stereo not given),inactive
